IDE act = boosts human insulin-degrading enzyme activity in HEK cells | activation, % at 5.96 µM | FAbeta-B cleavage, fluorescence polarization; 0% vehicle, 100% cell-free pure enzyme wells | hit rate 0.073% among 340,000 | AID 493087 | P14735;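 active means activation above the mean of all tested compounds plus 3 SD, set per screening campaign, cut at about 17% in these data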
Calb FLC = C. albicans growth modulation with fluconazole; C. albicans CaCi-2 (fluconazole-resistant clinical isolate) + fluconazole, Alamar Blue growth, 48 h; hit rate 0.57% among 300,000; growth inhibition, % (concentration not given with the values); AID 1979;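 active means growth inhibition above about 58% in most replicates, limit read from the data, passing the limit was not always enough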;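 further: all wells also contain fluconazole at 8 µg/ml as a sub-toxic cotreatment; 0% = median of DMSO wells and 100% = median of geldanamycin control wells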
Rpn11 inh = Rpn11 (human) deubiquitinase inhibition; O00487; human 26S proteasome, Ub4-pepOG fluorescence polarization; 20S core pre-blocked with epoxomicin; inhibition, % at 20 µM; hit rate 0.59% among 360,000;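 active means inhibition at 20 µM, scaled to each plate's controls, above about 33%, limit read from the data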
Target sequence (O00487 whole entry, looked up): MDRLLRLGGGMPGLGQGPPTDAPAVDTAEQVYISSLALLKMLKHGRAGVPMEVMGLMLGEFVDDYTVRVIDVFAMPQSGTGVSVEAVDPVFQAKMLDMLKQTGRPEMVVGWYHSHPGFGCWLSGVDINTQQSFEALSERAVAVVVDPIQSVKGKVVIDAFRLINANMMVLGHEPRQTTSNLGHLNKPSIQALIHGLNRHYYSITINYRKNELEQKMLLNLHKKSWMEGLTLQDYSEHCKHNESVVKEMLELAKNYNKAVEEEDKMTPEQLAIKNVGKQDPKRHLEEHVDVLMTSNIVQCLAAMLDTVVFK
Rin1 Abl inh = blocks binding of human Rin1 to Abl; P00519+Q13671; TR-FRET Rin1/Abl binding, biochemical; inhibition, % at 7.35 µM; hit rate 0.4% among 360,000; AID 588664; in the data active means inhibition above about 5%, passing the limit was not always enough
TPT1 inhibitor = C. albicans TPT1 enzyme inhibition. hit rate 0.81% among 300,000. recombinant caTPT1, FP RNA substrate dephosphorylation. inhibition, % at 5 µM;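 active means inhibition above the mean of all tested compounds plus 3 SD, set per screening campaign, cut at about 24% in these data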;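 further: plate controls were DMSO alone for no effect and ferristatin control at 100 nM for full effect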
IDE cell inh = inhibitors of human insulin-degrading enzyme in cells | P14735 | HEK cells, FAbetaB cleavage, fluorescence polarization | inhibition, % at 5.59 µM | hit rate 0.41% among 320,000 | AID 434962;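 active means percent inhibition above the average of all tested compounds plus 3 SD, set per screening campaign, cut at about 16% in these data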;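 further: IDE supplied by intact live HEK cells; FP after avidin binding of uncleaved biotin substrate so inhibition keeps polarization high; 0% = DMSO wells and 100% = 60 µM reference IDE inhibitor Ii1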
TPT1 inh confirm = TPT1 (C. albicans) inhibition, confirmation. shares compounds with TPT1 inhibitor. recombinant caTPT1, fluorescence polarization, RNase T1 coupled. inhibition, % at 5 µM. hit rate 74% among 2,400. AID 2149;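 active means inhibition above the primary screen limit, the mean inhibition of all tested compounds plus 3 SD, cut at about 25% in these data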
RNase T1 inh = counter-screen for TPT1 inhibitors: inhibitors of Aspergillus oryzae RNase T1; inhibition, % at 5 µM; hit rate 83% among 2,400; AID 2153; RNase T1 cleavage, fluorescence polarization, 1536-well; shares compounds with TPT1 inhibitor;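 active means inhibition above the solvent-only control well mean plus 3 SD, limit set per screening run, cut at about 23% in these data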;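 further: plate controls were DMSO wells with enzyme for no effect and wells without RNase T1 for full effect; inhibitors block cleavage so intact labeled substrate keeps polarization high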
Target sequence (P00651 whole entry, looked up): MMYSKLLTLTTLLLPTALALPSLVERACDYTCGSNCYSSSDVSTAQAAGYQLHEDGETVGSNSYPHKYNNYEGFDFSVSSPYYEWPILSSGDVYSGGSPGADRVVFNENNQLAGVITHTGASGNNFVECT
The depositor's hits bear a star; . = not tested or not shown. Only some compounds are listed: those with a hit (about 2.3% of all), similar ones and a draw of the others.

SMILES	IDE act	Calb FLC	Rpn11 inh	Rin1 Abl inh	TPT1 inhibitor	IDE cell inh	TPT1 inh confirm	RNase T1 inh
O=C(CCCN1C(=O)/C(=C\c2cccs2)SC1=S)Nc1ccc(O)cc1C(=O)O	1	3	6	-1	1	-2	.	.
O=C1/C(=C\c2cccs2)Sc2ccc3ccccc3c21	0	.	-24	-1	80*	-1	84*	96*
COc1cc(NC(=O)COC(=O)Cn2cnc3c2c(=O)n(C)c(=O)n3C)cc(OC)c1	1	.	4	7	.	4	.	.
COC(=O)C(C)n1nnc2sc(-c3ccccc3)cc2c1=O (configuration not stated)	-1	-23	5	3	26*	1	27*	33*
CNC[C@H]1Oc2ccc(NC(=O)C3CCCCC3)cc2CC(=O)N([C@H](C)CO)C[C@@H]1C	5	.	15	4	.	5	.	.
O=C(Nc1cccc(O)c1)N1CCOCC1	1	-11	-4	-3	0	-3	.	.
CCCCCCSc1cc(-c2nc3cc(C)ccn3c2NCCCC)ccc1OC	7	3	-3	-1	1	6	.	.
Fc1ccc(NC(=S)SCc2ccc3c(c2)OCO3)cc1F	.	.	5	5	.	.	.	.
O=C(Nc1nc2c(s1)CN(Cc1ccccc1)CC2)c1cccc(S(=O)(=O)N2CCc3ccccc32)c1	-3	5	2	-7	125*	-8	94*	94*
CCOC(=O)c1sc(/N=C/c2c(C)[nH]n(-c3ccccc3)c2=O)c(C#N)c1C	.	-13	.	.	30*	-2	120*	124*
COc1cc([N+](=O)[O-])cc(/C=N/NC(=O)c2cc(C)nc3ccccc23)c1O	-1	-2	25	-4	18	-2	.	.
COc1ccc(/C=N/OCC(=O)OCC(=O)N(C)c2ccccc2)cc1	3	2	8	3	-1	6	.	.
N#Cc1c(N)n(-c2cccc(C(=O)O)c2)c2nc3ccccc3nc12	-6	-19	.	0	36*	7	40*	49*
COc1ccc(CCCNC(=O)C2Cc3c(-c4cccc(NC(C)=O)c4)ccnc3O2)cc1 (configuration not stated)	.	.	-3	0	.	.	.	.
CCN(CC)CCCNc1nc(CN2CCOCC2)nc2sc3c(c12)CCC3	1	-2	-2	1	35*	5	8	9
Cc1ccc(CNC(=O)C2CCN(S(=O)(=O)N3CCC4(CC3)OCCO4)CC2)cc1	0	-16	4	3	-3	5	.	.
CN1CC2([N+](=O)[O-])CC=C(Oc3ccccc3)C([N+](=O)[O-])(C1)C2 (configuration not stated)	-1	-1	1	-1	0	-1	.	.
Cc1ccc2nc(/C(C#N)=C/c3ccc(-c4cccc([N+](=O)[O-])c4)o3)[nH]c2c1	-14	.	-34	-3	76*	3	65*	74*
Cc1ccc(NC(=O)c2ccc(NCCc3ccccc3)c([N+](=O)[O-])c2)cc1F	0	-3	.	-1	59*	2	108*	113*
CCN(CC)c1ccc(C=C(c2nnnn2-c2ccc(C)cc2)c2nnnn2-c2ccc(C)cc2)cc1	-1	-11	.	3	77*	2	73*	85*
COC(CNC(=O)C1CCCN1C(=O)OCc1ccccc1)OC (configuration not stated)	1	18	-3	-2	43*	-1	5	7
CC1CCN(CC(=O)Nc2sc3c(c2C#N)CCC3)CC1	1	-2	9	1	39*	6	5	13
CN1CCN(CC(=O)Nc2cc(N(C)C)nc3ccccc23)CC1	6	13	6	3	0	-1	.	.
O=C(NC(=S)Nc1ccc(F)c(Cl)c1)C1CC1	6	11	2	1	-2	0	.	.
CCOc1cc([N+](=O)[O-])cc2c1C(=O)Nc1ccccc1O2	0	13	.	-2	30*	2	44*	55*
SMILES	IDE act	Calb FLC	Rpn11 inh	Rin1 Abl inh	TPT1 inhibitor	IDE cell inh	TPT1 inh confirm	RNase T1 inh
COc1ccc2nc(C)cc(Nc3ccc(C)cc3)c2c1	2	1	-1	-5	.	.	.	.
Cc1ccc(NC(=O)CCCC(=O)O)c(-c2nc3ccccc3[nH]c2=O)c1	3	5	2	-2	-2	-4	.	.
NC(=O)N/N=C/c1ccc(N2CCOCC2)s1	2	-24	.	1	81*	8	123*	130*
O=C(c1ccco1)N1CCN(c2ccc(Cl)cc2)CC1	-2	5	5	2	2	-2	.	.
Cc1ccc(C2C(C#N)=C(N)SC(N)=C2C#N)c(C)c1	-30	6	.	-8	152*	10	79*	90*
COc1ccc(C(=O)Oc2c(C)occc2=O)cc1OC	-5	-2	2	-4	-4	2	.	.
CC1(C)SC2c3ccccc3C(=O)N2[C@@H]1C(=O)O (some centres not stated)	1	-1	-4	-1	0	4	.	.
CCOc1cc(/C=C2/SC(=S)N(Cc3ccccc3)C2=O)ccc1O	-75	16	.	0	26*	83*	38*	48*
O=C(c1ccc(F)cc1)N1CCN(Cc2ccccc2)CC1	2	-9	-1	2	-2	2	.	.
Cn1c(CN2CCCC2)nc2cc(NC(=O)COc3ccc(Cl)cc3)ccc21	-8	-3	5	2	60*	1	7	12
CC1CCCc2sc3ncn(N)c(=N)c3c21 (configuration not stated)	4	8	-2	0	61*	4	16	22*
O=C(/C=C/c1ccc2ccccc2n1)c1cc(Br)ccc1O	-2	5	.	-3	43*	1	16	23*
CS(=O)(=O)c1ccc2c(c1)sc1nc(=O)c(/C=C3/C=CC(=O)C(O)=C3)c(N)n12	-30	-6	.	2	45*	-9	98*	104*
COc1cc2nc(C(C)(C)C)oc(=O)c2cc1OC	11	-8	-1	0	-1	-2	.	.
COc1ccccc1/C=C/C1=NC(=C\C=C/c2ccccc2)/C(=O)O1	0	.	30	9	74*	-6	119*	122*
c1ccc(COc2ncnc3c2ncn3CCCNCC2CCCO2)cc1 (configuration not stated)	3	.	-3	-3	.	.	.	.
CCOC(=O)c1c(NC(=S)Nc2ccc(OCC)cc2)sc2c1CCN(C)C2	-4	10	30	-3	48*	6	53*	64*
CSc1nsc(N/N=C/c2ccc3c(c2)OCO3)c1C#N	-2	-2	0	-1	5	-5	.	.
